Results: PubChem BioAssay (NCATS)
Records with an inconclusive call do not appear. Calls of active or inactive are those of the source. Calls follow the shape of the dose curve; as a rule, active = well fitted curve in the direction sought with a large enough effect; inconclusive = small, poorly fitted or top-dose-only effect, or another doubt; inactive = no such curve, though single readings can be large; an effect the other way counts as inactive or inconclusive.

Legend:
NIH3T3 = assay: qHTS assay to identify novel small-molecules to repurpose for Merkel cell carcinoma treatment (AID 1296009); settings: MCC and control cell lines, CellTiter-Glo viability, 72 h; at 44.8 µM (top of the series) unless noted; also: nearly all actives have a fitted effect of over 60% in size
How it was run: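 Cells were treated for 72 hr at 37 degree celsius with compounds in 8- or 11-point dose response. Viability was read by CellTiter-Glo luminescence, normalized to no-cell (cytotoxicity) and DMSO controls.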

C33A = assay: Primary qHTS to identify gynecologic anti-cancer compounds using libraries of approved drugs and bioactive compounds (AID 1345084); settings: Gynecologic cancer cell panel viability, ATPlite luminescence, 48 h; series mostly up to 57.5 µM; also: % is scaled to controls: 0 for no effect and ±100 for the full control effect; nearly all actives have a fitted effect of over 55% in size
How it was run: (§1)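 Cytotoxicity screen measuring ATP content by luciferase luminescence. Each compound is applied at five concentrations for 48 h at 37 C with 5% CO2.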

CAOV3 = assay: as above; settings: Gynecologic cancer cell panel viability, ATPlite luminescence, 48 h; series mostly up to 57.5 µM
How it was run: as §1

CASKI = assay: as above; settings: Gynecologic cancer cell panel viability, ATPlite luminescence, 48 h; series mostly up to 57.5 µM
How it was run: as §1

Es-2 = assay: as above; settings: Gynecologic cancer cell panel viability, ATPlite luminescence, 48 h; series mostly up to 57.5 µM
How it was run: as §1

HeLa = assay: as above; settings: Gynecologic cancer cell panel viability, ATPlite luminescence, 48 h; series mostly up to 57.5 µM
How it was run: as §1

Hek293T = assay: as above; settings: Gynecologic cancer cell panel viability, ATPlite luminescence, 48 h, control line for the selectivity index; series mostly up to 57.5 µM
How it was run: as §1

JEG-3 = assay: as above; settings: Gynecologic cancer cell panel viability, ATPlite luminescence, 48 h; series mostly up to 57.5 µM
How it was run: as §1

OV90 = assay: as above; settings: Gynecologic cancer cell panel viability, ATPlite luminescence, 48 h; series mostly up to 57.5 µM
How it was run: as §1

PA-1 = assay: as above; settings: Gynecologic cancer cell panel viability, ATPlite luminescence, 48 h; series mostly up to 57.5 µM
How it was run: as §1

SKOV3 = assay: as above; settings: Gynecologic cancer cell panel viability, ATPlite luminescence, 48 h; series mostly up to 57.5 µM
How it was run: as §1

Tov-21-G = assay: as above; settings: Gynecologic cancer cell panel viability, ATPlite luminescence, 48 h; series mostly up to 57.5 µM
How it was run: as §1

Tov112D = assay: as above; settings: Gynecologic cancer cell panel viability, ATPlite luminescence, 48 h; series mostly up to 57.5 µM
How it was run: as §1

CC12CC(c3ccoc3)OC(=O)C1CCC1(C)C2CCC(O)C1(C)O (configuration not stated)
inactive: outcome (NIH3T3) | Potency (C33A) | Potency (CAOV3) | outcome (CASKI) | Potency (Es-2) | Potency (HeLa) | Potency (Hek293T) | Potency (JEG-3) | Potency (OV90) | Potency (PA-1) | Potency (SKOV3) | Potency (Tov-21-G) | Potency (Tov112D)

C[C@@H]1O[C@@H](OC(=O)Cc2ccccc2)[C@H](O)[C@H](O)[C@H]1O
inactive: outcome (NIH3T3) | Potency (C33A) | Potency (CAOV3) | outcome (CASKI) | Potency (Es-2) | Potency (HeLa) | Potency (Hek293T) | Potency (JEG-3) | Potency (OV90) | Potency (PA-1) | Potency (SKOV3) | Potency (Tov-21-G) | Potency (Tov112D)

COc1cc([C@@H](O[C@@H]2O[C@H](CO)[C@@H](O)[C@H](O)[C@H]2O)[C@@H]2CO[C@H](c3ccc(O)c(OC)c3)[C@H]2CO)ccc1O
inactive: outcome (NIH3T3) inactive [at 17.4 µM] | Potency (C33A) | Potency (CAOV3) | outcome (CASKI) | Potency (Es-2) | Potency (HeLa) | Potency (Hek293T) | Potency (JEG-3) | Potency (OV90) | Potency (PA-1) | Potency (SKOV3) | Potency (Tov-21-G) | Potency (Tov112D)

CC(=C\C(C)O)/C=C(\C)C(=O)CC1CC(CC(N)=O)CC(=O)O1 (configuration not stated)
inactive: outcome (NIH3T3) | Potency (C33A) | Potency (CAOV3) | outcome (CASKI) | Potency (Es-2) | Potency (HeLa) | Potency (Hek293T) | Potency (JEG-3) | Potency (OV90) | Potency (PA-1) | Potency (SKOV3) | Potency (Tov-21-G) | Potency (Tov112D)

CCCc1[nH]nc2c1C(c1cc(Cl)cc(Cl)c1O)C(C#N)=C(N)O2 (configuration not stated)
inactive: outcome (NIH3T3) | Potency (C33A) | Potency (CAOV3) | outcome (CASKI) | Potency (Es-2) | Potency (HeLa) | Potency (Hek293T) | Potency (JEG-3) | Potency (OV90) | Potency (PA-1) | Potency (SKOV3) | Potency (Tov-21-G) | Potency (Tov112D)

CC(=O)N[C@H]1[C@H](O[C@H]2CC[C@]3(C)C4CC=C5[C@@H]6CC(C)(C)CC[C@]6(C(=O)O)[C@H](O)C[C@@]5(C)[C@]4(C)CC[C@H]3C2(C)C)O[C@H](CO)[C@@H](O)[C@@H]1O (some centres not stated)
inactive: outcome (NIH3T3) inactive [at 17.4 µM] | Potency (C33A) | Potency (CAOV3) | outcome (CASKI) | Potency (Es-2) | Potency (HeLa) | Potency (Hek293T) | Potency (JEG-3) | Potency (OV90) | Potency (PA-1) | Potency (SKOV3) | Potency (Tov-21-G) | Potency (Tov112D)

C=C(C)C1CCC2(C(=O)OC3OC(COC4OC(CO)C(O)C(O)C4O)C(OC4OC(C)C(O)C(O)C4O)C(O)C3O)CCC3(C(=O)O)C(CCC4C5(C)CCC(=O)C(C)(C)C5CCC43C)C12 (configuration not stated)
inactive: outcome (NIH3T3) inactive [at 9.27 µM] | activity change, negative = cytotoxicity (C33A) 2.12% [at 11.6 µM] | activity change, negative = cytotoxicity (CAOV3) 1.66% [at 11.6 µM] | activity change, negative = cytotoxicity (CASKI) -3.34% [at 11.6 µM] | activity change, negative = cytotoxicity (Es-2) -14% [at 11.6 µM] | activity change, negative = cytotoxicity (HeLa) 1.62% [at 11.6 µM] | activity change, negative = cytotoxicity (Hek293T) 0.77% [at 11.6 µM] | activity change, negative = cytotoxicity (JEG-3) -1.16% [at 11.6 µM] | activity change, negative = cytotoxicity (OV90) -0.071% [at 11.6 µM] | activity change, negative = cytotoxicity (PA-1) 8.9% [at 11.6 µM] | activity change, negative = cytotoxicity (SKOV3) -6.38% [at 11.6 µM] | activity change, negative = cytotoxicity (Tov-21-G) 0.715% [at 11.6 µM] | activity change, negative = cytotoxicity (Tov112D) -0.367% [at 11.6 µM]

CC(C)(Oc1ccc(-c2nc3cc(Cl)ccc3s2)cc1)C(=O)O
inactive: outcome (NIH3T3)

CC/C=C/C(O)C(O)C1=C(C)C(=O)C2(O1)C(=O)NC(OC)(C(=O)c1ccccc1)C2O (configuration not stated)
inactive: outcome (NIH3T3) inactive [at 17.4 µM] | Potency (C33A) | Potency (CAOV3) | outcome (CASKI) | Potency (Es-2) | Potency (HeLa) | Potency (Hek293T) | Potency (JEG-3) | Potency (OV90) | Potency (PA-1) | Potency (SKOV3) | Potency (Tov-21-G) | Potency (Tov112D)

C=C1CCC2C(C)(C(=O)OC)CCCC2(C)C1CCC1=CCOC1=O (configuration not stated)
inactive: outcome (NIH3T3) | Potency (C33A) | Potency (CAOV3) | outcome (CASKI) | Potency (Es-2) | Potency (HeLa) | Potency (Hek293T) | Potency (JEG-3) | Potency (OV90) | Potency (PA-1) | Potency (SKOV3) | Potency (Tov-21-G) | Potency (Tov112D)

CCCCS(=O)(=O)NC(Cc1ccc(OCCCCC2CCNCC2)cc1)C(=O)O (configuration not stated)
inactive: outcome (NIH3T3) | Potency (C33A) | Potency (CAOV3) | outcome (CASKI) | Potency (Es-2) | Potency (HeLa) | Potency (Hek293T) | Potency (JEG-3) | Potency (OV90) | Potency (PA-1) | Potency (SKOV3) | Potency (Tov-21-G) | Potency (Tov112D)

CNC(=O)c1ccc2c(c1)CCO[C@H]2CCN1CCN(c2ccc(C(N)=O)cc2)CC1
inactive: outcome (NIH3T3) | Potency (C33A) | Potency (CAOV3) | outcome (CASKI) | Potency (Es-2) | Potency (HeLa) | Potency (Hek293T) | Potency (JEG-3) | Potency (OV90) | Potency (PA-1) | Potency (SKOV3) | Potency (Tov-21-G) | Potency (Tov112D)

COc1cc(-c2ccc(O)cc2)c(OC)c(O)c1C1=CC(=O)OC1CC(=O)O (configuration not stated)
inactive: outcome (NIH3T3) | Potency (C33A) | Potency (CAOV3) | outcome (CASKI) | Potency (Es-2) | Potency (HeLa) | Potency (Hek293T) | Potency (JEG-3) | Potency (OV90) | Potency (PA-1) | Potency (SKOV3) | Potency (Tov-21-G) | Potency (Tov112D)
